activation, viability and Potency data for 22 compounds are collected here from PubChem BioAssay (NCATS).

Molecules are shown by their SMILES. Where “and” joins values, the source holds several entries; their conditions need not be identical. Equal values may be shown once. Records with an inconclusive call do not appear. Values without a mark were called inactive. Calls of active or inactive are those of the source. Calls follow the shape of the dose curve; as a rule, active = well fitted curve in the direction sought with a large enough effect; inconclusive = small, poorly fitted or top-dose-only effect, or another doubt; inactive = no such curve, though single readings can be large; an effect the other way counts as inactive or inconclusive.

Assay [1] addresses Cellular tumor antigen p53 (Homo sapiens) (UniProt P04637). In words: Primary qHTS for small molecule compounds that upregulate eGFP-tagged delta133p53alpha (in N-terminal) cells. (AID 2060322).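 Also: cells pre-induced with doxycycline then dosed without doxycycline; series mostly up to about 56 µM; 0% = DMSO vehicle and 100% = reference activator; nearly all actives have a fitted effect of over 75% in size.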 As to conditions: NCI-H358 eGFP-delta133p53alpha fluorescence, 24 h; activation: hits give high values. The gist of the method: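 NCI-H358 cells pre-induced 24 h with 10 ng/ml doxycycline for eGFP-delta133p53alpha, plated dox-free and exposed 24 h at 37C to titrated compounds. Fixed, Hoechst-stained; gated GFP peak intensity by laser scanning cytometry, normalized to DMSO (0%) and 57.5 uM 5-azacytidine (100%).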
Background: Quantitative high-throughput screening tests each substance at several concentrations.

The nature of assay [2]: BET inhibitor-based combinations targeting novel dependencies in MECOM-rearranged (r) AML: SET-2 cell line (AID 2202231). Also: nearly all actives have a fitted effect of over 35% in size. Also: potency is read from the fitted curve at half-maximal effect.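 As to viability: plate controls were DMSO treated cells for no effect and wells without cells for full effect.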 As to conditions: SET-2 AML cells viability, CellTiter-Glo luminescence, 48 h; viability: hits give low values, concentration not given here. The gist of the method:
(§1)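 Here, 11-point titrations of each agent were applied to 500 seeded cells and incubated 48 hr; CellTiter-Glo signal, scaled against DMSO and empty wells, was integrated as AUC, then Z-scored within the individual line.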
(In general: In ATP-based viability assays light output follows the ATP content of the culture.)

Assay [3] is described as follows: BET inhibitor-based combinations targeting novel dependencies in MECOM-rearranged (r) AML: OCI-AML3 cell line (AID 2202232). Also: nearly all actives have a fitted effect of over 35% in size. Also: potency is read from the fitted curve at half-maximal effect. As to conditions: Potency: OCI-AML3 viability. The gist of the method: as §1
A short description of assay [4]: BET inhibitor-based combinations targeting novel dependencies in MECOM-rearranged (r) AML: HNT-34 cell line (AID 2202234). Also: nearly all actives have a fitted effect of over 35% in size. Also: potency is read from the fitted curve at half-maximal effect. The gist of the method:
(§2)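 Normalized to DMSO and empty-well controls, the luminescence data from CellTiter-Glo after 48 hr drug exposure were fitted across 11 concentrations. Reported metrics are area under the dose-response curve and its Z-transformed form.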

The nature of assay [5]: BET inhibitor-based combinations targeting novel dependencies in MECOM-rearranged (r) AML: UCSD-AML1 cell line (AID 2202235). Also: nearly all actives have a fitted effect of over 40% in size. Also: potency is read from the fitted curve at half-maximal effect. The gist of the method: as §2
Assay [6] in a line: BET inhibitor-based combinations targeting novel dependencies in MECOM-rearranged (r) AML: AML-191 cell line (AID 2202236; also: nearly all actives have a fitted effect of over 35% in size; also: potency is read from the fitted curve at half-maximal effect). In short, it runs like this: as §1
Assay [7] in a line: BET inhibitor-based combinations targeting novel dependencies in MECOM-rearranged (r) AML: AML-194 cell line (AID 2202237; also: nearly all actives have a fitted effect of over 40% in size; also: potency is read from the fitted curve at half-maximal effect). The gist of the method:
as §1

A short description of assay [8]: BET inhibitor-based combinations targeting novel dependencies in MECOM-rearranged (r) AML: MV-4-11 cell line (AID 2202233).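 Also: plate controls were DMSO for no effect and blank wells for full effect; nearly all actives have a fitted effect of over 45% in size.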 In short, it runs like this: as §2

Sequence of Cellular tumor antigen p53 (Homo sapiens) (P04637 whole entry, looked up): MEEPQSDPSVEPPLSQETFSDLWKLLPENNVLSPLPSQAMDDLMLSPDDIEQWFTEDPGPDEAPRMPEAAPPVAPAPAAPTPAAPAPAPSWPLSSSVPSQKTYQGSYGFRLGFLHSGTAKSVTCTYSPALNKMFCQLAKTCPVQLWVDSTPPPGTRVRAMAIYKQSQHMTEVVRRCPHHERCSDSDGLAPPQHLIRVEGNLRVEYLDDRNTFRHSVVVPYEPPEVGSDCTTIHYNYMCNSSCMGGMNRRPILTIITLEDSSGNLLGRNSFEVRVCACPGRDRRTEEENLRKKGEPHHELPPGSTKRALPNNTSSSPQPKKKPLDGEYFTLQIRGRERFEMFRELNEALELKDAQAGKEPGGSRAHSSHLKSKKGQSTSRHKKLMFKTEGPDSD

For `OC[C@H]1OC(O)C[C@@H](O)[C@H]1O` (some centres not stated), the activation in assay [1] is 27.8%. In assay [2], the viability was 110%. For the same compound, the Potency entry in assay [3], in assay [4], in assay [5], in assay [6] and in assay [7] was “inactive” throughout.

As for `CC(NCCc1ccc(O)cc1)C(O)c1ccc(O)cc1` (configuration not stated), the activation in assay [1] was -5.46%. Besides, the viability in assay [2] is 112%. Moreover, the Potency result in assay [3], in assay [4], in assay [5], in assay [6] and in assay [7] was “inactive” each time.

In the case of `CC(S)C(=O)NCC(=O)O` (configuration not stated), the activation in assay [1] was 9.72%. Moreover, in assay [2], the viability is 114%. The Potency in assay [3] is 8330 nM (active). The Potency result in assay [4], in assay [5] and in assay [7] was “inactive” throughout.

For `C[C@](Cc1c[nH]c2ccccc12)(NC(=O)OC1C2CC3CC(C2)CC1C3)C(=O)NC[C@H](NC(=O)CCC(=O)O)c1ccccc1` (some centres not stated), the activation in assay [1] was 8.58%. For the same compound, in assay [2], the viability is 110%. Further, the Potency result in assay [3], in assay [8] and in assay [7] was “inactive” throughout.

`COc1ccc(-c2oc3c(CC=C(C)C)c(O)cc(O)c3c(=O)c2O)cc1`: the activation in assay [1] is -9.57%. The viability in assay [2] was 97%. Also, the Potency result in assay [3], in assay [4], in assay [5], in assay [6] and in assay [7] was “inactive” throughout.

For the compound `S=c1nc[nH]c2nc[nH]c12`, the activation in assay [1] was -18.4% and 17.9%. Moreover, the Potency was 2630 nM (active) in assay [2]; 1860 nM (active) in assay [3]; 16600 nM (active) in assay [4]; 3720 nM (active) in assay [5]; 590 nM (active) in assay [7].

For `NC(N)=NC(N)=NCCc1ccccc1`, in assay [1], the activation was -18.4% and -5.97%. Moreover, the Potency in assay [2] is 13200 nM (active); in assay [3] it was 16600 nM (active). Moreover, the Potency entry in assay [4], in assay [5], in assay [6] and in assay [7] was “inactive” in each case.

As for `CCn1cc(C(=O)O)c(=O)c2cc(F)c(N3CCN(C)CC3)cc21`, the activation in assay [1] is -2.51% and -35.6%. For the same compound, in assay [2], the viability is 97.2%. Besides, the Potency result in assay [3], in assay [4], in assay [5] and in assay [6] was “inactive” in each case.

Take `COc1ccc(-c2ccc3cc(C(=O)O)ccc3c2)cc1C12CC3CC(CC(C3)C1)C2`: the activation in assay [1] is -14.2% and 5.04%. The viability in assay [2] is 111%. Besides, the Potency in assay [3] is 3.3 nM (active). For the same compound, the Potency entry in assay [4], in assay [5], in assay [6] and in assay [7] was “inactive” in each case.

Regarding `O=C(Nc1ccc2[nH]nc(-c3ccncc3)c2c1)[C@@H]1CCN(CC(=O)N2CCN(c3ccc(-c4ncccn4)cc3)CC2)C1`, in assay [1], the activation is 4.47%. Moreover, the Potency in assay [2] was 23500 nM (active); in assay [3], 235 nM (active); in assay [4], 1050 nM (active); in assay [5], 2630 nM (active); in assay [6] it was 2090 nM (active).

`COc1cc(F)c(C(C)C)cc1-c1ccc(C(F)(F)F)cc1CN1C(=O)O[C@H](c2cc(C(F)(F)F)cc(C(F)(F)F)c2)[C@@H]1C`: in assay [1], the activation was -9.08%. Also, in assay [2], the viability was 105%. Besides, the Potency entry in assay [3], in assay [4], in assay [5] and in assay [7] was “inactive” in each case.

Turning to `Cc1cccc(N(C)C(=S)Oc2ccc3ccccc3c2)c1`, the activation in assay [1] is 2.82% and 1.76%. For the same compound, in assay [2], the viability is 85.9%. The Potency result in assay [3], in assay [4], in assay [5] and in assay [7] was “inactive” each time.

Take `COc1c(N2C[C@@H]3CCCN[C@H]3C2)c(F)cc2c(=O)c(C(=O)O)cn(C3CC3)c12`: in assay [1], the activation is 0.987%. Moreover, the Potency in assay [2] is 14800 nM (active). Moreover, the Potency result in assay [3], in assay [4], in assay [6] and in assay [7] was “inactive” throughout.

Take `Nc1nc(N)nc(-c2cc(Cl)ccc2Cl)n1`: the activation in assay [1] was 2.82% and 12%. Also, the viability in assay [2] is 105%. Further, the Potency entry in assay [3], in assay [4], in assay [5], in assay [6] and in assay [7] was “inactive” in each case.

For `O=C(Nc1cccc(Cl)c1)Nc1ncc(CCNc2ncnc3ccsc23)s1`, in assay [1], the activation was -7.26%. Further, the Potency is 20900 nM (active) in assay [2] and 166 nM (active) in assay [3]. In addition, the Potency entry in assay [4] and in assay [5] was “inactive” throughout.

With `NC(=O)c1cccc(-c2cccc(OC(=O)NC3CCCCC3)c2)c1`, the activation in assay [1] was -16.3%. The viability in assay [2] is 103%. Further, the Potency entry in assay [3], in assay [4], in assay [5] and in assay [7] was “inactive” in each case.

With `O=C(O)c1cc(=O)c2c(OCC(O)COc3cccc4oc(C(=O)O)cc(=O)c34)cccc2o1`, the activation in assay [1] was 19.8%. For the same compound, in assay [2], the viability is 114%. The Potency result in assay [3], in assay [4], in assay [6] and in assay [7] was “inactive” in each case.

For the compound `Cn1c(=O)c(Oc2ccc(F)cc2F)cc2cnc(NC3CCOCC3)nc21`, in assay [1], the activation is -33.7%. Also, the viability in assay [2] is 115%. The Potency result in assay [3], in assay [4] and in assay [5] was “inactive” throughout.

In the case of `CC(C)OC(=O)C(C(=O)OC(C)C)=C1SC=CS1`, in assay [1], the activation is 3.95% and 27.9%. Moreover, the viability in assay [2] is 105%. Also, the Potency result in assay [3], in assay [4], in assay [6] and in assay [7] was “inactive” in each case.

Regarding `CC(C)Cn1cnc2c(N)nc3ccccc3c21`, the activation in assay [1] was -10% and 13.9%. Moreover, in assay [2], the viability was 101%. Moreover, the Potency result in assay [3], in assay [4], in assay [5], in assay [6] and in assay [7] was “inactive” throughout.

For `CN(CCOc1ccc(CC2SC(=O)NC2=O)cc1)c1ccccn1` (configuration not stated), in assay [1], the activation was 6.69% and 5.38%. The viability in assay [2] is 102%. Moreover, the Potency result in assay [3], in assay [4], in assay [6] and in assay [7] was “inactive” in each case.

Turning to `O=C(O)C1=CC(O)C(O)[C@H](O)C1` (some centres not stated), the activation in assay [1] is 16.4%. Further, the viability in assay [2] is 115%. Also, the Potency result in assay [3], in assay [4], in assay [5], in assay [6] and in assay [7] was “inactive” in each case.

In general, viability refers to a read-out of living cells in per cent, often relative to untreated cells.
